Outcome and AC50 data for 16 molecules are collected here from PubChem BioAssay (EPA / NIEHS).

Records with an inconclusive call do not appear. Active and inactive are the calls of the source. The calls were made as follows: active = hit-call score of the fitted dose curve at least 0.9, where 1 is the maximum; inconclusive = response in the unintended direction; inactive = score below 0.9.

The target in assay [1] is guinea pig Serotonin, 5-Hydroxytryptamine Receptor 4 (5HT4), HTR4 (gene 100135548) (UniProt O70528). Put plainly: NVS_GPCR_g5HT4: NovaScreen (NVS) G Protein-Coupled Receptor Assay for guinea pig Serotonin, 5-Hydroxytryptamine Receptor 4 (5HT4) (AID 2283294). The essentials:
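Compounds first screened in duplicate at 25 uM, actives followed up in concentration series. Binding measured as displacement of specific radioligand from guinea pig striatal membranes, 1 h, filter-based scintillation read-out versus DMSO baseline.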

The subject of assay [2] is rat Adrenergic, Alpha 1B Receptor (Adra1B), gene 24173. The assay is described as follows: NVS_GPCR_rAdra1B: NovaScreen (NVS) G Protein-Coupled Receptor Assay for rat Adrenergic, Alpha 1B Receptor (Adra1B) (AID 2283297). The gist of the method:
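Filter-binding radioligand competition on membranes from rat liver, read after 1 h by scintillation counting. Single-concentration duplicate screen at 25 uM, followed by concentration-response on actives, normalised to DMSO.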

Assay [3] concerns 5-hydroxytryptamine receptor 2C (pig). The assay is described as follows: NVS_GPCR_p5HT2C: NovaScreen (NVS) G Protein-Coupled Receptor Assay for pig Serotonin, 5-Hydroxytryptamine Receptor 2C (5HT2C) (AID 2283288). The gist of the method:
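Radioligand displacement on membranes from pig choroid plexus, detected by filter scintillation counting after 1 h. Tested first at a single 25 uM in duplicate, then in concentration-response for actives; DMSO served as baseline.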

Assay [4] addresses human Neurokinin, NK2 Receptor, TACR2 (gene 6865) (UniProt P21452). The assay is described as follows: NVS_GPCR_hNK2: NovaScreen (NVS) G Protein-Coupled Receptor Assay for human Neurokinin, NK2 Receptor (AID 2283278).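 Also: actives reduce bound radioligand signal relative to DMSO baseline.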 The essentials: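 Filter-based scintillation counting measured radioligand bound to receptor extracted from CHO cells, 4 hours after compound addition. Chemicals screened first at 25 uM in duplicate, with actives retested in concentration series relative to DMSO.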

The target in assay [5] is human Neurotensin Receptor (NTS), NTSR1 (gene 4923) (UniProt P30989). Put plainly: NVS_GPCR_hNTS: NovaScreen (NVS) G Protein-Coupled Receptor Assay for human Neurotensin Receptor (NTS) (AID 2283279). The gist of the method: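 Compounds competed with a radiolabelled ligand for binding to CHO-derived human neurotensin receptor; bound signal counted after filtration, 1 h. Screened first at a single concentration of 25 uM in duplicate, then concentration series to 50 uM maximum for actives.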

Assay [6] deals with human Opioid Receptor Delta 1 (Opiate D1), OPRD1 (gene 4985) (UniProt P41143). Put plainly: NVS_GPCR_hOpiate_D1: NovaScreen (NVS) G Protein-Coupled Receptor Assay for human Opioid Receptor Delta 1 (Opiate D1) (AID 2283280). The essentials:
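Membrane preparations from CHO cells bearing the human receptor were incubated 1 h with test chemical, and bound radioligand was counted after filtration. Actives from 25 uM duplicate screening were retested in concentration-response.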

Assay [7] addresses human Thromboxane A2 Receptor (TXA2), TBXA2R (gene 6915) (UniProt P21731). The assay is described as follows: NVS_GPCR_hTXA2: NovaScreen (NVS) G Protein-Coupled Receptor Assay for human Thromboxane A2 Receptor (TXA2) (AID 2283282).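 Also: actives reduce bound radioligand signal relative to DMSO baseline.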 The gist of the method:
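Human platelet-derived receptor preparation incubated with test chemical and radiolabelled ligand for 1 hour, cell-free. Bound label was separated by filtration and counted; displacement relative to DMSO controls gave activity, screened at 25 uM, then titrated.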

Assay [8] addresses human Orphanin, Opioid Related Nociceptin Receptor 1 (ORL1), OPRL1 (gene 4987) (UniProt P41146). Put plainly: NVS_GPCR_hORL1: NovaScreen (NVS) G Protein-Coupled Receptor Assay for human Orphanin, Opioid Related Nociceptin Receptor 1 (ORL1) (AID 2283283). The gist of the method: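 Cell-free binding using HEK293-derived receptor protein: radioligand displacement measured by filter scintillation 1 hour after dosing. Primary testing at 25 uM in duplicate, followed by singleton concentration series up to 50 uM; DMSO served as negative control.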

Assay [9] deals with mouse Cholecystokinin, CCK1 Receptor (CCKA), Cckar (gene 12425) (UniProt O08786). Put plainly: NVS_GPCR_mCCKAPeripheral: NovaScreen (NVS) G Protein-Coupled Receptor Assay for mouse Cholecystokinin, CCK1 Receptor (CCKA) (AID 2283285). The gist of the method:
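Chemicals were first screened in duplicate at 25 uM, with those meeting threshold (e.g., 30% inhibition) retested in singleton concentration series to 50 uM maximum. Binding of radioligand to mouse pancreatic membranes was read after 2 h by filtration and scintillation counting.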

For assay [10], the system named is rabbit Platelet Activating Factor Receptor (PAF), gene 100354046. Put plainly: NVS_GPCR_rabPAF: NovaScreen (NVS) G Protein-Coupled Receptor Assay for rabbit Platelet Activating Factor Receptor (PAF) (AID 2283287). The essentials:
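Rabbit platelet membrane preparation; radioligand displacement read by filter-based scintillation counting 1 h after dosing, loss of signal versus DMSO. Primary screen in duplicate at 25 uM, actives followed up in concentration series.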

For assay [11], the target named is human Opioid Receptor Mu (Opiate Mu), OPRM1 (gene 4988) (UniProt P35372). Put plainly: NVS_GPCR_hOpiate_mu: NovaScreen (NVS) G Protein-Coupled Receptor Assay for human Opioid Receptor Mu (Opiate Mu) (AID 2283290).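 Also: hits lower bound tracer signal versus DMSO meaning displacement of the ligand.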 The essentials:
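CHO-derived receptor protein, cell-free; radioligand displacement, filtration + scintillation counting, read at 2.5 h. DMSO = negative control/baseline. Primary: 25 uM single conc, duplicate; secondary: concentration series.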

The target in assay [12] is rat Adrenergic, Alpha 1, Non-selective Receptor (Adra1), Adra1a (gene 29412) (UniProt P43140). Put plainly: NVS_GPCR_rAdra1_NonSelective: NovaScreen (NVS) G Protein-Coupled Receptor Assay for rat Adrenergic, Alpha 1, Non-selective Receptor (Adra1) (AID 2283289). The gist of the method: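 Chemicals first screened in duplicate at 25 uM, then actives tested in concentration series up to 50 uM. Binding measured as displacement of radioligand from rat forebrain membrane receptors, 1 h, filtration with scintillation readout; DMSO baseline.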
Chain of rat Adrenergic, Alpha 1, Non-selective Receptor (Adra1), Adra1a (gene 29412) (P43140 whole entry, looked up): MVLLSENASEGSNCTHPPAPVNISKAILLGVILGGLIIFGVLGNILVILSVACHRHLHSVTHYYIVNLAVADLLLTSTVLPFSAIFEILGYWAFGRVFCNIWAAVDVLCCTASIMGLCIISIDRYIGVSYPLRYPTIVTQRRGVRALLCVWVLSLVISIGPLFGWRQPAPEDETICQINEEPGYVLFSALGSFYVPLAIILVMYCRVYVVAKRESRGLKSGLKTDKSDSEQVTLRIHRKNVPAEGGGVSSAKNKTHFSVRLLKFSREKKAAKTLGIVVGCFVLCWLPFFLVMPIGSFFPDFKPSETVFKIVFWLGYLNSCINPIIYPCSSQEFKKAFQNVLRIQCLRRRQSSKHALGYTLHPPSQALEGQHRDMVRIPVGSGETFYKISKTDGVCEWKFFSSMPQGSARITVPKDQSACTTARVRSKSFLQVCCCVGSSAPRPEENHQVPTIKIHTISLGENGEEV

For assay [13], the target named is mouse Cholecystokinin, CCK2 Receptor (CCKB), Cckbr (gene 12426) (UniProt P56481). The assay is described as follows: NVS_GPCR_mCKKBCentral: NovaScreen (NVS) G Protein-Coupled Receptor Assay for mouse Cholecystokinin, CCK2 Receptor (CCKB) (AID 2283293). The gist of the method: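 Mouse forebrain membrane preparation incubated 2 h with chemical and radioligand; bound radioactivity counted after filtration. Single-concentration duplicate screen at 25 uM, then concentration series to 50 uM max for hits, DMSO as baseline.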

For assay [14], the target named is human Vasopressin 1A Receptor (V1A), AVPR1A (gene 552) (UniProt P37288). Put plainly: NVS_GPCR_hV1A: NovaScreen (NVS) G Protein-Coupled Receptor Assay for human Vasopressin 1A Receptor (V1A) (AID 2283284). The essentials:
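Single-concentration duplicate screen at 25 uM, with concentration-response follow-up (top 50 uM) for actives. The assay measured displacement of a radioligand from human platelet-derived receptor after 1.5 h, detected by filtration and scintillation counting.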

Assay [15] deals with rat Corticotropin Releasing Factor Receptor (CRF), Crhr1 (gene 58959) (UniProt P35353). The assay is described as follows: NVS_GPCR_rCRF: NovaScreen (NVS) G Protein-Coupled Receptor Assay for rat Corticotropin Releasing Factor Receptor (CRF) (AID 2283300). The essentials:
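Single-concentration (25 uM, duplicate) radioligand binding on rat cortical membrane preparations, counted by scintillation after 2 h. Activity scored as signal loss relative to DMSO negative control.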

Assay [16] deals with human Purinergic Receptor P2Y, P2RY1 (gene 5028) (UniProt P47900). Put plainly: NVS_GPCR_hPY2: NovaScreen (NVS) G Protein-Coupled Receptor Assay for human Purinergic Receptor P2Y (AID 2283281). The gist of the method:
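Filtration scintillation readout of radioligand displacement on U937 extract, measured 1 h post-dosing. Single 25 uM duplicate screen, then singleton concentration series to 50 uM for chemicals passing threshold; DMSO as baseline.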

Assay [17] concerns the target rat Adrenergic Receptor, Beta (Adrb), Non-selective Binding, Adrb1 (gene 24925) (UniProt P18090). The assay is described as follows: NVS_GPCR_rAdrb_NonSelective: NovaScreen (NVS) G Protein-Coupled Receptor Assay for rat Adrenergic Receptor, Beta (Adrb), Non-selective Binding (AID 2283298). The gist of the method: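 Rat cortical membranes incubated 1 h with beta-adrenergic radioligand and test chemical; bound ligand measured by filtration and scintillation counting. Screen at 25 uM duplicate, then concentration series with 50 uM maximum; loss of signal versus DMSO.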

In assay [18] the target is rat Serotonin, 5-Hydroxytryptamine Receptor 1 (5HT1), Non-Selective Binding, Htr1a (gene 24473) (UniProt P19327). Put plainly: NVS_GPCR_r5HT1_NonSelective: NovaScreen (NVS) G Protein-Coupled Receptor Assay for rat Serotonin, 5-Hydroxytryptamine Receptor 1 (5HT1), Non-Selective Binding (AID 2283286). The essentials:
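Binding of a radioligand to rat cortex membranes is read by filtration and scintillation counting after 1 h. Compounds were screened at 25 uM in duplicate. Actives were then titrated to a top of 50 uM. DMSO is the baseline.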

Assay [19] has as its system guinea pig Atrionatriuretic Peptide Receptor A (ANPA), gene 100135578. The assay is described as follows: NVS_GPCR_gANPA: NovaScreen (NVS) G Protein-Coupled Receptor Assay for guinea pig Atrionatriuretic Peptide Receptor A (ANPA) (AID 2283291). The gist of the method: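 Displacement of specific radioligand from guinea pig cerebellum membranes was read by scintillation after 1 h. A duplicate single-point screen at 25 uM was followed by a concentration series up to 50 uM, analysed relative to DMSO.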

In assay [20] the target is guinea pig Bradykinin Receptor B2 (BK2), BDKRB2 (gene 100135486) (UniProt O70526). The assay is described as follows: NVS_GPCR_gBK2: NovaScreen (NVS) G Protein-Coupled Receptor Assay for guinea pig Bradykinin Receptor B2 (BK2) (AID 2283292). The gist of the method: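 Guinea pig ileum membrane preparation incubated 1 h with radioligand and test chemical; bound counts measured after filtration. Primary duplicate screening at 25 uM, then singleton concentration series with a 50 uM top dose; DMSO as baseline.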
Chain of guinea pig Bradykinin Receptor B2 (BK2), BDKRB2 (gene 100135486) (O70526 whole entry, looked up): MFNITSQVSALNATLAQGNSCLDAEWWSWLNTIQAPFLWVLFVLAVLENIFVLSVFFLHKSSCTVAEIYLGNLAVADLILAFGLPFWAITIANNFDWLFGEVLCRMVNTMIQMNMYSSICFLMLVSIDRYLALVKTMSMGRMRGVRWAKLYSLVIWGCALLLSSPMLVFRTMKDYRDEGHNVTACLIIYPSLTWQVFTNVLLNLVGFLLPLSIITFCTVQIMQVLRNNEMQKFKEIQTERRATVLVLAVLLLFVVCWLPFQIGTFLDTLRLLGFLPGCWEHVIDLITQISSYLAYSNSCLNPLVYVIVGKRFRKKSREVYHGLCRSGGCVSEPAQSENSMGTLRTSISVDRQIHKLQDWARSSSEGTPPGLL

Chain of human Thromboxane A2 Receptor (TXA2), TBXA2R (gene 6915) (P21731 whole entry, looked up): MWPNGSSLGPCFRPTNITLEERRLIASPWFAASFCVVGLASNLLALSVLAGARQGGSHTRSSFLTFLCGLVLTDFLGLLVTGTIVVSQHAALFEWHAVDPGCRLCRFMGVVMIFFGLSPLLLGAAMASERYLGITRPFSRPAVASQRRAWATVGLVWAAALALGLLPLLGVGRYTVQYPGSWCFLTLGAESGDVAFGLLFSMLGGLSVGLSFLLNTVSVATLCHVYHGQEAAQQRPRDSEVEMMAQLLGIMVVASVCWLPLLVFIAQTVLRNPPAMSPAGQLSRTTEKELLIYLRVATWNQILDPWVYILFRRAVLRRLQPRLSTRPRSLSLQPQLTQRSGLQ
Chain of human Opioid Receptor Delta 1 (Opiate D1), OPRD1 (gene 4985) (P41143 whole entry, looked up): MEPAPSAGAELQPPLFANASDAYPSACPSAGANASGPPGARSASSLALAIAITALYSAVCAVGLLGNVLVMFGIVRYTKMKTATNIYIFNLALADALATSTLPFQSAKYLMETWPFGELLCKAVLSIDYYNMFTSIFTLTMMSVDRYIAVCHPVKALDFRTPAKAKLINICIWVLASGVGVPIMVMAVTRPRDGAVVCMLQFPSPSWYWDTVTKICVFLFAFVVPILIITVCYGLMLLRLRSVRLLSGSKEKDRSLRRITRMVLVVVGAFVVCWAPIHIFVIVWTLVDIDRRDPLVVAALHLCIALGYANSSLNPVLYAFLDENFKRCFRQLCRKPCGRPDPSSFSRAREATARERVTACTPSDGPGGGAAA
Chain of guinea pig Serotonin, 5-Hydroxytryptamine Receptor 4 (5HT4), HTR4 (gene 100135548) (O70528 whole entry, looked up): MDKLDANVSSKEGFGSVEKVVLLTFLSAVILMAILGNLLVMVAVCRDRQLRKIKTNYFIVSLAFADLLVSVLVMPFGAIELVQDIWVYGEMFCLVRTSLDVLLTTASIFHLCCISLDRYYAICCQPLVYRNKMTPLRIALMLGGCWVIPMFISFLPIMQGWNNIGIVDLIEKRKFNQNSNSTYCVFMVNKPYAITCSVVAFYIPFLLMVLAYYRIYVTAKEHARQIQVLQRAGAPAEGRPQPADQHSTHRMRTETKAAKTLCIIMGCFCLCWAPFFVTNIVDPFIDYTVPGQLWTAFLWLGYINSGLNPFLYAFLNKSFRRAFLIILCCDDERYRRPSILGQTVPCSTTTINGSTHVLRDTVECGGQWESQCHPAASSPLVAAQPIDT
Chain of human Opioid Receptor Mu (Opiate Mu), OPRM1 (gene 4988) (P35372 whole entry, looked up): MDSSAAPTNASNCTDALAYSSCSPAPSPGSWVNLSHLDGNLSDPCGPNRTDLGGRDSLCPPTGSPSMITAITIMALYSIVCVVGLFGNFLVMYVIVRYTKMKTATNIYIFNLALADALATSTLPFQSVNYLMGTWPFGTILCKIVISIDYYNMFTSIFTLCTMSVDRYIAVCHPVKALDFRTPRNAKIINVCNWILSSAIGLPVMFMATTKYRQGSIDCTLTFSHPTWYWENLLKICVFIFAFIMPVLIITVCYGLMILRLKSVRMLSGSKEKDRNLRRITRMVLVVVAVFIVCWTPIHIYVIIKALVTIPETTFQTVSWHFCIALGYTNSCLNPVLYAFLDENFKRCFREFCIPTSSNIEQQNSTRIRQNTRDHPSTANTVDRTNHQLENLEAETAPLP
Chain of human Orphanin, Opioid Related Nociceptin Receptor 1 (ORL1), OPRL1 (gene 4987) (P41146 whole entry, looked up): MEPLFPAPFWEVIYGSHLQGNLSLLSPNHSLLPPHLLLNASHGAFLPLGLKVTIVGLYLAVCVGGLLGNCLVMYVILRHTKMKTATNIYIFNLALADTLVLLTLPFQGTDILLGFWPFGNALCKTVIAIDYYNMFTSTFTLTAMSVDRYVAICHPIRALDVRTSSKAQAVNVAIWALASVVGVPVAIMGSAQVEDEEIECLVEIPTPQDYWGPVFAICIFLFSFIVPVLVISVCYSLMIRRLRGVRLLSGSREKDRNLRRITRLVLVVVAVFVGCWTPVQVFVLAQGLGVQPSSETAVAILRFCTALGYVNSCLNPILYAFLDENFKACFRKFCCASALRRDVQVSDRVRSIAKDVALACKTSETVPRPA
Chain of rat Serotonin, 5-Hydroxytryptamine Receptor 1 (5HT1), Non-Selective Binding, Htr1a (gene 24473) (P19327 whole entry, looked up): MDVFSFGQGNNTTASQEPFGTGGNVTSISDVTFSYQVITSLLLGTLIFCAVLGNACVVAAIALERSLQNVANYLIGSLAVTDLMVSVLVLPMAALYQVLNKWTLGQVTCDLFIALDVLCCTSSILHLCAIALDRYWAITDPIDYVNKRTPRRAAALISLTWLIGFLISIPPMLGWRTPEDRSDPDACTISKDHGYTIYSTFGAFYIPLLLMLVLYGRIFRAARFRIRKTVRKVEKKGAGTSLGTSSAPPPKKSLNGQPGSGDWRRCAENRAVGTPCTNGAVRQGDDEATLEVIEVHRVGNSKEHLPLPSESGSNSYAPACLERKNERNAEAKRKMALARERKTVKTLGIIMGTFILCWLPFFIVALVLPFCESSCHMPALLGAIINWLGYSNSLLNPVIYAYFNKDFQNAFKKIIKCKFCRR
Chain of human Neurokinin, NK2 Receptor, TACR2 (gene 6865) (P21452 whole entry, looked up): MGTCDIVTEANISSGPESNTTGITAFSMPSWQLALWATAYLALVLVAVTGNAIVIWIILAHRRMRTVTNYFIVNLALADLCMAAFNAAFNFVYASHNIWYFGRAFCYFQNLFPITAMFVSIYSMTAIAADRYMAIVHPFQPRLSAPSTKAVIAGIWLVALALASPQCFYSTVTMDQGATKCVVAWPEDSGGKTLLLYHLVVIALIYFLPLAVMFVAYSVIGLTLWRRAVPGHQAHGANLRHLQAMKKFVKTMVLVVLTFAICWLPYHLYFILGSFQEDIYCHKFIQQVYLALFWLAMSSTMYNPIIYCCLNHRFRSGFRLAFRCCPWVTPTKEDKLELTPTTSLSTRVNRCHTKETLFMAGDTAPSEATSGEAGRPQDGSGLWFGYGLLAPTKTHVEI
Chain of human Purinergic Receptor P2Y, P2RY1 (gene 5028) (P47900 whole entry, looked up): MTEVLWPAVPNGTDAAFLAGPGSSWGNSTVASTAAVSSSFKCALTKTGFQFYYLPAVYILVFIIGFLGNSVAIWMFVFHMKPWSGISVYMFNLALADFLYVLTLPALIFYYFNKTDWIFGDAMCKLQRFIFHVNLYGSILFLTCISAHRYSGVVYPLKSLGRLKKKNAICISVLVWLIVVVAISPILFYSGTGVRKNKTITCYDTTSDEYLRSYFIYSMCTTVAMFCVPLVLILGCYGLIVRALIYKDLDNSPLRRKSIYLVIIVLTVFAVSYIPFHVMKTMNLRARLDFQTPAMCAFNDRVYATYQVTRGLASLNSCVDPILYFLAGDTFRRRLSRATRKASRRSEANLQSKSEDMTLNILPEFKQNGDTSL
Chain of human Vasopressin 1A Receptor (V1A), AVPR1A (gene 552) (P37288 whole entry, looked up): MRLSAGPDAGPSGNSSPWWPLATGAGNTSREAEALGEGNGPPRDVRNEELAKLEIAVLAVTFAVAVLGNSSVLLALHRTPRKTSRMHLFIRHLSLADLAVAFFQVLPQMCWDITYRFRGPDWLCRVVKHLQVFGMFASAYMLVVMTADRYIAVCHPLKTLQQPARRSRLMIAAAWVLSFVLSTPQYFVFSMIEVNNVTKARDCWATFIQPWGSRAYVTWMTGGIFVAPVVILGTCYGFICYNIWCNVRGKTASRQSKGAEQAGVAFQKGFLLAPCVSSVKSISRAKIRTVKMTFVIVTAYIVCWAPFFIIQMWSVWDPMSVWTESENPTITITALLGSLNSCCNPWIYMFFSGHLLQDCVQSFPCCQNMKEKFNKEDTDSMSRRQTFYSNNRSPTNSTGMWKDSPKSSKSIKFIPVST
Chain of rat Corticotropin Releasing Factor Receptor (CRF), Crhr1 (gene 58959) (P35353 whole entry, looked up): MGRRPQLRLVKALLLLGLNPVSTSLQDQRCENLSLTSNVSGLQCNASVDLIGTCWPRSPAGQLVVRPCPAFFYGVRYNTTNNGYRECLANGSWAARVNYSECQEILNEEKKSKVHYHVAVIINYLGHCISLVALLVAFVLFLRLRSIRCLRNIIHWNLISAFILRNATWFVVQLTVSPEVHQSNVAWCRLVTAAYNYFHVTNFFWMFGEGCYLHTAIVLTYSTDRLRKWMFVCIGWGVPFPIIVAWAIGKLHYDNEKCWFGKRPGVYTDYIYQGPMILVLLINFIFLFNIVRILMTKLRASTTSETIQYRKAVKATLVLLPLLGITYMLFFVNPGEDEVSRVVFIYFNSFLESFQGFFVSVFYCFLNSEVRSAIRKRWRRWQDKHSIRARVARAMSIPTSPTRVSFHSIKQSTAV

`CC1=C2C[C@H]3[C@@H](CC=C4C[C@@H](O)CC[C@@]43C)[C@@H]2CC[C@]12O[C@@H]1C[C@H](C)CN[C@H]1[C@H]2C`: the molecule was called inactive in assay [1] and in [2].
For the molecule `Oc1ccc(Cl)cc1Cl`, the molecule was classed as inactive in assay [3].
What is called AC50 is the midpoint of the concentration-response curve, whichever way the signal moves. In the case of `CCCCCCCCCC[N+](C)(C)CCCCCCCCCC`, the AC50 in [4] was 2.98 µM (active); in [5], 4.36 µM (active); in [6], 4.31 µM (active); in [7] it was 14.3 µM (active); in [8] it was 7.48 µM (active); in [9], 6.6 µM (active). The AC50 was 7.2 µM (active) in [10], 21.1 µM (active) in assay [3], 4.3 µM (active) in assay [11] and 21.9 µM (active) in [1].
For the molecule `COc1ccc(O)c(C(C)(C)C)c1`, the AC50 was 13.2 µM (active) in assay [3] and 18.8 µM (active) in assay [1]. Besides, the result in assay [12] and in assay [13] was inactive.
`N#Cc1ccc(N(CC(N)=O)CC(F)(F)F)cc1C(F)(F)F`: the outcome in [14] was inactive.
For the molecule `Clc1ccc(C(c2ccccc2Cl)C(Cl)(Cl)Cl)cc1` (configuration not stated), the result in assay [11] was inactive.
Regarding `CC(c1ccc(O)cc1)(c1ccc(O)cc1)c1ccc(O)cc1`, the molecule was classed as inactive in [15].
Regarding `CCOP(=S)(OCC)SCSC(C)(C)C`, the outcome in [16] and in [3] was inactive.
In the case of `O=C(NC(=O)c1c(F)cccc1F)Nc1cc(Cl)c(OC(F)(F)C(F)F)c(Cl)c1`, the molecule was classed as inactive in assay [7].
As to `Cc1cc(-c2ccc(N)c(C)c2)ccc1N`, the outcome in assay [17] was inactive.
`CCC(C)(CC)c1cc(NC(=O)c2c(OC)cccc2OC)on1`: the AC50 in [7] was 1.03 µM (active). The result in assay [18] was inactive.
Turning to `Cc1ccccc1[N+](=O)[O-]`, the call in assay [18] was inactive.
For the molecule `Oc1ccc(C(c2ccc(O)cc2)(C(F)(F)F)C(F)(F)F)cc1`, the AC50 in [6] was 11.4 µM (active); in assay [8], 25 µM (active); in assay [3], 1.39 µM (active); in assay [12], 38.1 µM (active); in assay [11], 4.93 µM (active); in [1], 11.7 µM (active). In assay [2], the concentration at half-maximal activity (AC50) was 41.2 µM (active).
Consider `NS(=O)(=O)C(F)(F)C(F)(F)C(F)(F)C(F)(F)C(F)(F)C(F)(F)C(F)(F)C(F)(F)F`, for which the result in [11] and in assay [19] was inactive.
With `CC(C)C(=O)OCC(C)(C)C(OC(=O)C(C)C)C(C)C` (configuration not stated), the result in assay [20] was inactive.
Consider `CCC(C)(c1ccc(O)cc1)c1ccc(O)cc1`, for which the result in assay [4] was inactive. Also, the AC50 is 13.2 µM (active) in assay [6], 16.9 µM (active) in assay [3], 9.36 µM (active) in assay [11] and 16.5 µM (active) in assay [1].
